This note sets out measurements from PubChem BioAssay (NCATS).

Results filed as inconclusive are left out. Values without a mark were called inactive. The source made the active and inactive calls. The call rests on the fitted dose curve; in most records, active means well fitted inhibition curve with a large enough effect; inconclusive means small, poorly fitted or top-dose-only effect; inactive means flat fitted curve, though single readings scatter.
On the % scale 0 is the no-effect control and ±100 the full control effect.

The assay in a line: P-glycoprotein substrates identified in KB-8-5-11 adenocarcinoma cell line, qHTS therapeutic library screen (AID 1346987). Further: nearly all actives have a fitted effect of over 65% in size. To be noted: KB-8-5-11 (P-gp overexpressing) viability, CellTiter-Glo, 72 h; series mostly up to 44.5 µM; activity change, negative = cytotoxicity: at the top concentration. The gist of the method:
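KB-8-5-11: colchicine-selected sub-line of KB-3-1 over-expressing P-gp; assay medium lacked colchicine. 72 h drug exposure at 37 degree C, CellTiter-Glo.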
(qHTS replaces the single test concentration by a dilution series.)
For the compound `COc1cc(C)c(C(=O)O[C@H]2[C@@H](OC(C)=O)[C@H](n3ccc(=O)[nH]c3=O)O[C@@H]2CO)c(OC)c1`, the “outcome” value was “inactive [at 17.3 µM]”.
In the case of `C=C(C(=O)O)C1CCC2(C)CCC(O)C(C)(O)C2C1` (stereo not given), the “activity change, negative = cytotoxicity” value was -8.05%.
In the case of `CC1CCC2(C(=O)O)CCC3(C)C(=CCC4C5(C)CCC(OC(=O)/C=C/c6ccccc6)C(C)(C)C5CCC43C)C2C1C` (stereo not given), the “activity change, negative = cytotoxicity” value was -2.86% [at 17.3 µM].
For `N#Cc1ccc(-c2cnc3[nH]cc(NC(=O)c4cccnc4)c3c2)cc1`, the “activity change, negative = cytotoxicity” value was -3.38%.
The same measure, in the same setting: under `O=C(CCCCN1CCOCC1)Nc1ccc(-c2cccnc2)cc1` stands 0.946%; under `CC[C@H]1OC(=O)[C@H](C)[C@@H](O[C@H]2C[C@@](C)(OC)[C@@H](O)[C@H](C)O2)[C@H](C)[C@@H](O[C@@H]2O[C@H](C)C[C@H](N(C)C)[C@H]2O)[C@](C)(O)C[C@@H](C)C(=O)[C@H](C)[C@H]2OC(=O)O[C@@]21C`, 3.48%.
Still for that read-out and setting: under `CC(C)(O)/C=C/C1=CC(=O)[C@@](C)(O)C[C@H]1O` stands 7.04%.
Same read-out and setting: under `C=CC(C)(O)CC/C=C(\C)C(=O)OC1C(O)C(CO)OC(OC(=O)C23CCC(C)(C)CC2C2=CCC4C5(C)CCC(OC6OC(COC7OCC(OC(C)=O)C(O)C7OC7OC(COC(C)=O)C(O)C(O)C7O)C(O)C(O)C6O)C(C)(C)C5CCC4(C)C2(C)C(O)C3O)C1OC1OCC(OC2OCC(O)C(OC3OCC(O)C(O)C3O)C2O)C(O)C1O` (stereo not given) stands 9.63% [at 5.11 µM].
On to `CC1=C2C3OC(=O)C(C)C3(O)CCC2(C)CCC1O` (stereo not given), for which the “activity change, negative = cytotoxicity” value was 5.71%.
For the compound `O=C(O)/C=C/c1cc2c(cc1O[C@@H]1O[C@H](CO)[C@@H](O)[C@H](O)[C@H]1O)OCO2`, the result was inactive.
